ChEMBL document CHEMBL3988442, “University of Dundee, Small-Polar-MMV Screening Library” (2021)
Screen size: about 48,000 compounds; about 13,000 (27%) showed an effect of 50% or more. The list shows a part of the results.

Tested on: Wolbachia pipientis
Experiment: Anti-Wolbachia Cell-Based Screen
Type: functional
Parameters: scale not given: in the data most compounds retested in dose-response had high values
Details: 5 µM

Compound	Percent Effect [%]
NC(=O)CC1CCCCN1C(=O)Cc1cccc(Br)c1 (centres undefined)	-22.53
O=C(O)C(F)(F)F.O=C([C@H]1CCS(=O)(=O)[C@@H]2CN(CCc3ccccc3)C[C@H]12)N1CCCC1	-9.586
CC(C)c1cccc(NC(=O)Cn2c(=O)n(C)c(=O)c3sccc32)c1	155.2
Cc1cnc(N2Cc3nccn3CC(Cn3nc(C)nc3C)C2)nc1 (centres undefined)	1.951
Cc1cc(N2CCC3(CCC(=O)N(CCCO)C3)CC2)nc(N(C)C)n1	15.64
CC(C1CC1)N(CC(=O)NCC(F)(F)F)C1CC1 (centres undefined)	-3.588
COc1ccc(-c2c[nH]c(C3CC(=O)N(CC(C)C)C3)n2)cc1 (centres undefined)	-5.236
Cc1nnc(N2C[C@H](C(=O)NCc3ccco3)[C@@H]3CCO[C@@H]3C2)s1	0.8381
Cc1cnc(C)c(N2CCC3(CCCN(C4CCOCC4)C3=O)C2)n1 (centres undefined)	106.2
O=C(C1CCOCC1)N1CCC2(CCC(C(=O)N3CCCC3)O2)CC1 (centres undefined)	-2.84
O=C(c1ccco1)N1CCOCC2(C1)CN(c1ccccn1)C(=O)CO2 (centres undefined)	92.62
CCc1nccn1C1CCCN(C(=O)c2cc[nH]n2)C1 (centres undefined)	5.506
COc1cccc(CNC(=O)c2ccccc2-n2cnc(CN)c2)c1	113.9
Cc1ccc2nc(CN(Cc3ccc(C#N)cc3)C(C)C)cc(=O)n2c1	-2.733
CNC(=O)[C@@]12CCO[C@@H]1CCN(S(=O)(=O)c1cccc(F)c1)C2	-9.413
O=S1(=O)COCCN1Cc1ccc(F)cc1Cl	116.6
O=C(Cc1ccc2c(c1)OCCO2)N1CCCC(n2cccn2)C1 (centres undefined)	7.45
CCNC(=O)NC[C@@H]1C=C(C)[C@H](CC(=O)NCCN(C)C)C[C@H]1C(C)C	-8.573
CC(C)[C@H]1COC(=O)N1Cc1nccn1C1CC1	4.052
N#CCc1ccc(OCC(=O)N2CCCC(n3cccn3)C2)cc1 (centres undefined)	-0.2298
CCC[C@H]1CN(Cc2ccc(N(C)C)nc2)C[C@@H]1NC(=O)CO	-10.52
CN(C)CCCNC(=O)c1cc(Cl)ccc1Cl	87.97
CC(C)N1CCC(CC(=O)NCc2cc(O)ncn2)CC1	-21.37
CCC(=O)N1CCC2(COCc3cnc(NCc4ccco4)nc32)C1 (centres undefined)	102.3

Compound	Percent Effect [%]
CN(C)c1cc(C(=O)N2CCCN(Cc3nccn3C)CC2)ccn1	107
O=C(c1ncccn1)N1C[C@@H]2COC[C@]2(COc2cccnc2)C1	108.1
Cc1noc(OCc2ccc(C#N)cc2)n1	3.288
CC1=C(CCN2C[C@H](O)[C@@H](N3CCOCC3)C2)C(C)(C)CCC1	0.7691
Cc1ccc(N2CCCC(N(C)Cc3cc(C)no3)C2)nn1 (centres undefined)	1.683
OC(CNc1nc(C2CCCC2)nc2c1CCNCC2)C(F)(F)F (centres undefined)	-10.56
CC(NC(=O)CCC1CCCCC1)c1nnc2n1CCC2 (centres undefined)	97.89
CCn1ccnc1CN(C)c1nc(-c2ccc(Cl)cc2)nc2c1CNC2	-33.82
COc1ccc(NCc2ccccc2N2CCN(C(C)=O)CC2)cn1	3.995
COc1cc2cc3c(nc2cc1OC)OCCN(Cc1cccs1)C3	120.6
CC(C)CS(=O)(=O)N1C[C@H]2C[C@H](C(=O)N3CCN(C)CC3)[C@@H](C1)O2.O=C(O)C(F)(F)F	100.5
COc1ccc2c(c1)CCCC2CC(=O)O (centres undefined)	-1.038
COc1cccc2c1OCC(C(=O)NCCc1nnc(C)s1)C2 (centres undefined)	6.125
Cl.Cl.c1cnc(NCc2cncc3c2CCN(Cc2ccoc2)C3)nc1	0.8556
CCNc1ccnc(-c2ccnc3c2ccn3C)n1	5.655
CCc1nc(NC(=O)Cc2csc(-c3nnc[nH]3)n2)sc1C	3.287
COc1cccc(C(=O)N2C[C@@H](CN(C)CCO)[C@@H](CO)C2)c1C	-4.304
c1cncc(OCCNC2Cc3ccccc3C2)c1	2.244
Cc1cc(C)n(-c2ccc(C(C)NS(=O)(=O)CCCS(C)(=O)=O)cc2)n1 (centres undefined)	5.826
NC(=O)C1CN(c2ccc3c(Cl)ccnc3c2F)CCO1 (centres undefined)	-12.11
CN(C)CCN1CCO[C@H]2CN(Cc3cnn(C)c3)C[C@H]21.O=C(O)C(F)(F)F.O=C(O)C(F)(F)F.O=C(O)C(F)(F)F	2.67
O=C(Cc1cccc(O)c1)N1CCCC(O)(CN2CCOCC2)CC1 (centres undefined)	193.2
COc1ccccc1CCNC(=O)CN1CCCC1c1noc(C)n1 (centres undefined)	-5.748
O=S1(=O)CCC(S(=O)(=O)c2cccc(S(=O)(=O)N3CCOCC3)c2)C1 (centres undefined)	94.82

Compound	Percent Effect [%]
Cc1nc2c(c(N3CCC(CN4CCCC4=O)CC3)n1)CCNCC2	-1.611
CC(C)NC(=O)C1CCN(c2nc3nc[nH]c(=O)c3s2)CC1	92.05
O=C(NC1CCC1)[C@H]1C[C@@H]2[C@@H](C1)OCCN2CC1CC1.O=C(O)C(F)(F)F	-6.466
O=C(NC[C@H]1OC[C@@H](NC2CCCC2)[C@@H]1O)C1CCCC1	10.82
CCc1nc(C2CCCN2Cc2nc(CCOC)no2)no1 (centres undefined)	-0.7381
O=C(O)C(F)(F)F.c1cnc(N2CCO[C@H]3[C@H](OCC4CC4)CC[C@@H]32)nc1	118.2
CN1CCN(C2CCN(C(=O)CCC3CCCC3)CC2)CC1.O=C(O)C(=O)O	6.776
CC(=O)N(Cc1noc(C)n1)C1CCN(Cc2ncc(C(C)C)o2)C1 (centres undefined)	142.1
CCc1ccc(C(=O)O)cc1S(=O)(=O)N(C)c1cccc(C)c1	-14.76
CC1CCN(S(=O)(=O)c2cccn(CC(=O)NC(C)(C)C)c2=O)CC1	-3.132
O=C(N1CCN(CCO)CC1)C1(O)Cc2ccccc2C1	-5.424
Cn1ccc(CN2CCC(COC3CCCC3)CC2)cc1=O	0.749
CC(C)CS(=O)(=O)N1C[C@H]2C[C@H](C(=O)N(C)C)[C@@H](C1)O2	117.8
CCC1=N[C@@]2(CC[C@@H]3CN(Cc4ccccc4F)C[C@@H]32)C(=O)N1CC.O=C(O)C(F)(F)F	-10.67
Cn1nnc2c1C(COCC1CC1)CN(C(=O)Cc1ccccn1)C2 (centres undefined)	3.096
Cc1cnn(Cc2ccc(NC(=O)N[C@@H]3C=C[C@H](CO)C3)cc2)c1	-14.53
CNC(=O)[C@@]12CCC3(CCNCC3)[C@@H]1CN(S(C)(=O)=O)C2	151.6
Cn1cc(CN2CCCN(C(=O)c3cc[nH]n3)CC2)cn1	-7.081
O=C(O)C(F)(F)F.O=S(=O)(c1cccs1)N1CC[C@H]2[C@H]1CCN2CC1CC1	-12.79
Cc1cccc(-c2nc(CN3CCc4c(ncn4C)C3)no2)c1	5.431
O=C(c1ccc(-n2cncn2)cc1)N1CCN(c2cnccn2)CC1	-5.785
CN(C)[C@@H]1CN(Cc2ccccn2)C[C@H]1c1cn(C)c2ccccc12.Cl	130.6
CCC(C)(C)NC(=O)C[S+]([O-])Cc1csc(C2CCCC2)n1 (centres undefined)	-6.862
Cc1cnc(C(C)(C)NC(=O)NCc2ccon2)s1	-28.31

Compound	Percent Effect [%]
CN(CC(O)C1CC1)C(=O)c1ccc(-c2nc(C3CC3)n[nH]2)cc1 (centres undefined)	-1.161
COCCN1CCN(CCCS(=O)(=O)c2ccccc2)CC1C (centres undefined)	8.957
O=C1NC2(CCN(C(=O)c3ccc(Cl)cc3)CC2)CC1c1ccccc1 (centres undefined)	7.391
Fc1ccc(-c2noc(CN3CCC(c4cc[nH]n4)CC3)n2)cc1	-73.45
COc1cccc(OCCNC(=O)CN2CCN(C)CC2C)c1 (centres undefined)	0.3417
CN(C)C(=O)N1CCC2(CCC(C(=O)N3CCCC3)O2)CC1 (centres undefined)	-25.65
CCCS(=O)(=O)N1C[C@@H](c2ccccc2)[C@@]2(CCNC2=O)C1	108.5
Cc1nccc(CNC(=O)N2CCN(Cc3ccccc3)C[C@H]2C)n1	-2.521
CCc1cc(NCCNc2ccncc2C)n2nc(C)c(C)c2n1	11.08
CCNC(=O)N1CC[C@H]2CC(=O)N(C3CCCCC3)CC[C@H]2C1	0.2272
COCc1cc(CNC(=O)c2cccc3c2OCC3)n[nH]1	-6.489
CNS(=O)(=O)Cc1ccc(CNC(=O)c2ccc(C)[nH]c2=O)cc1	6.775
Cc1ccn(Cc2nc(CC(C)C)no2)c(=O)c1	-2.116
CCc1cc(C(F)(F)F)c2c(C)nn(CC(=O)O)c2n1	-1.783
COCCNS(=O)(=O)c1cccc2c1CN(C(=O)c1cc(C)on1)CC2	-0.4963
CNC(=O)c1cc2c(nc1N(C)C)CCN(c1ncc(C)cn1)CC2.O=C(O)C(F)(F)F	101.6
O=C(Cc1ccco1)N1C[C@@H]2COC[C@]2(COCC2CCOCC2)C1	-6.133
Cc1ccc(CN2CCn3cc(CN4CCN(C)CC4)nc3C2)cc1.O=C(O)C(F)(F)F.O=C(O)C(F)(F)F.O=C(O)C(F)(F)F	108
Fc1cccc(CN2CCC(c3n[nH]c4ncccc34)CC2)c1F	-6.364
CC(=O)N1CCN([C@@H]2CCC[C@@H](N(C)C(=O)C3CC3)[C@H]2O)CC1	98.54
OCC1(O)CCCN(Cc2noc(-c3ccccc3)n2)C1 (centres undefined)	97.27
CC(=O)N1CCOC2(CCCN(C(=O)CCN3CCCCC3)C2)C1 (centres undefined)	-17.75
